Assay results taken from PubChem BioAssay AID2189 (The Scripps Research Institute Molecular Screening Center, 2009).
Some of the results follow. A number with no mark means an inactive call. Activity calls are given as the source filed them. Rule as the data show it: active = inhibition above about 4.9%; inactive = the rest.

Test system: metallo-beta-lactamase IMP-1 (Pseudomonas aeruginosa)
Assay: inhibition of IMP-1 substrate hydrolysis – biochemical, epi-absorbance, hits shared with VIM-2 screen, confirmation (AID 2189);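 also: 0% = enzyme with vehicle and 100% = vehicle without enzyme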
Conditions: purified IMP-1 enzyme, at 5.6 µM, hits give high values

Structure (SMILES) | inhibition
Cc1cc2nc3c(=O)n(Cc4ccccc4)c(=O)[nH]c3nc2cc1N | 13.2% (active)
COc1cc(/C=C2/SC(=S)N(Cc3ccccc3)C2=O)cc(OC)c1O | 9.27% (active)
NS(=O)(=O)c1ccc(NC(=O)COC(=O)c2c3c(nc4ccccc24)/C(=C\c2ccc4c(c2)OCO4)CCC3)cc1 | -2.39%
Oc1ccc2ccc3cccc[n+]3c2c1 | 23.2% (active)
NC(=O)c1ccc(NC(=O)COC(=O)c2c3c(nc4ccccc24)/C(=C\c2ccc4c(c2)OCO4)CCC3)cc1 | -2.29%
C/C(=N\Nc1ccc(S(N)(=O)=O)cc1[N+](=O)[O-])c1cccs1 | 10.6% (active)
Cc1nn(C)cc1N1C(=O)c2cccc3c(N)ccc(c23)C1=O | 29.8% (active)
c1ccc(-c2nccc(-c3ccc(-n4cnc5ccccc54)cc3)n2)nc1 | 0.59%
Nc1c(C(=O)c2cccs2)sc2nsc(SCCN3CCCCC3)c12 | 18.4% (active)
CN1C(=O)c2cccc3c(N)ccc(c23)C1=O | 36.2% (active)
CCC(=C/c1sc2ccc3ccccc3c2[n+]1C)/C=C1\Sc2ccc3ccccc3c2N1C | 27.6% (active)
